Experimental data as given in PubChem BioAssay.
Active and inactive are the calls of the source.

Experiments:
[1] = system: PRMT1 (protein arginine N-methyltransferase 1); assay: small molecules binding arginine methyltransferase PRMT1 – biochemical, small-molecule microarray, 635 nm fluorescence, primary screen (AID 1088); conditions: higher = more signal;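 note: binding of Prmt1 protein to compounds spotted on small-molecule microarray slides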
[2] = growth effects on S. cerevisiae YJM789 – YJM789 clinical isolate, OD600, 24 h, basal, primary screen (AID 1089); conditions: higher = more signal, called active from +8 up or from −8 down;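 note: growth of clinical yeast isolate S. cerevisiae YJM 789 seeded 1000 cells per well; test concentration not given here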
[3] = S. pombe growth modifiers, basal conditions – strain 972, OD600, 24 h, no modulator, primary screen (AID 1090);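 note: basal condition with compound alone and no growth modifier present; test concentration not given here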; conditions: S. pombe 972 growth, higher = more signal, called active from +8 up or from −8 down
[4] = budding yeast growth modifiers under rapamycin – strain BY4716, OD600, 96 h, primary screen (AID 1091); note: test concentration not given here; conditions: S. cerevisiae BY4716 + rapamycin, higher = more signal, called active from +8 up or from −8 down
[5] = target: Torsin-1A-interacting protein 2 (Homo sapiens) (UniProt Q8NFQ8); assay: small molecules binding lysate-expressed LULL1 – cell lysate, human LULL1 lysate, 635/667 nm fluorescence, primary screen (AID 1092); conditions: small-molecule microarray, hLULL1 lysate binding, 635 nm fluorescence; higher = more signal;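 note: probe is lysate of COS7 cells overexpressing human LULL1; score merges per-feature 667 nm fluorescence with signal-to-noise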
Chain of Torsin-1A-interacting protein 2 (Homo sapiens) (Q8NFQ8 whole entry, looked up): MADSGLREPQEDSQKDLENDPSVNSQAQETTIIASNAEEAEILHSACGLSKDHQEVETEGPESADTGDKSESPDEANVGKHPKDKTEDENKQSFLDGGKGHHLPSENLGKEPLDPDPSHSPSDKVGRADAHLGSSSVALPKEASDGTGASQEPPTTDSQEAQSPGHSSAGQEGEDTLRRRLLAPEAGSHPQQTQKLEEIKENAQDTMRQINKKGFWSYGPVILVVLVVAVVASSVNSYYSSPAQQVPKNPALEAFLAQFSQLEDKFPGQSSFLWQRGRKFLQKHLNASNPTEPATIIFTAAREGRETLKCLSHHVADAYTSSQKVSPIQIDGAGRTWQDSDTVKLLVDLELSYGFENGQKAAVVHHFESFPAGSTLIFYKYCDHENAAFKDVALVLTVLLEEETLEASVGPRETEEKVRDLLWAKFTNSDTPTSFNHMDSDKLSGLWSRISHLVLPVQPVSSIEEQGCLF

[6] = optical density change of DRC41 E. coli – strain DRC41, OD650, 24 h, E. coli filamentation project, primary screen (AID 1093);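 note: MC1000 strain lacking acrAB efflux and sulA so SOS filamentation is blocked; test concentration not given here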; conditions: E. coli DRC41 growth, higher = more signal, called active from +8 up or from −8 down
[7] = probe aLefty2 binding to arrayed compounds – biochemical, biotinylated probe, 635/667 nm fluorescence, primary screen (AID 1094); conditions: small-molecule microarray, higher = more signal;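 note: score merges spot fluorescence near 667 nm with spot signal-to-noise ratio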
[8] = system: Noggin (protein binding on small-molecule microarray); assay: small molecules binding Noggin protein – biochemical, 635/667 nm fluorescence, primary screen (AID 1095); conditions: 635 nm fluorescence, higher = more signal;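 note: score merges 667 nm feature fluorescence with signal to noise over triplicate slides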
[9] = target: Neurogenic locus notch homolog protein 3 (Homo sapiens) (UniProt Q9UM47); assay: small molecules binding NOTCH3 protein – biochemical, 635/667 nm fluorescence, primary screen (AID 1096); conditions: small-molecule microarray, 635 nm fluorescence, higher = more signal
Chain of Neurogenic locus notch homolog protein 3 (Homo sapiens) (Q9UM47 whole entry, looked up): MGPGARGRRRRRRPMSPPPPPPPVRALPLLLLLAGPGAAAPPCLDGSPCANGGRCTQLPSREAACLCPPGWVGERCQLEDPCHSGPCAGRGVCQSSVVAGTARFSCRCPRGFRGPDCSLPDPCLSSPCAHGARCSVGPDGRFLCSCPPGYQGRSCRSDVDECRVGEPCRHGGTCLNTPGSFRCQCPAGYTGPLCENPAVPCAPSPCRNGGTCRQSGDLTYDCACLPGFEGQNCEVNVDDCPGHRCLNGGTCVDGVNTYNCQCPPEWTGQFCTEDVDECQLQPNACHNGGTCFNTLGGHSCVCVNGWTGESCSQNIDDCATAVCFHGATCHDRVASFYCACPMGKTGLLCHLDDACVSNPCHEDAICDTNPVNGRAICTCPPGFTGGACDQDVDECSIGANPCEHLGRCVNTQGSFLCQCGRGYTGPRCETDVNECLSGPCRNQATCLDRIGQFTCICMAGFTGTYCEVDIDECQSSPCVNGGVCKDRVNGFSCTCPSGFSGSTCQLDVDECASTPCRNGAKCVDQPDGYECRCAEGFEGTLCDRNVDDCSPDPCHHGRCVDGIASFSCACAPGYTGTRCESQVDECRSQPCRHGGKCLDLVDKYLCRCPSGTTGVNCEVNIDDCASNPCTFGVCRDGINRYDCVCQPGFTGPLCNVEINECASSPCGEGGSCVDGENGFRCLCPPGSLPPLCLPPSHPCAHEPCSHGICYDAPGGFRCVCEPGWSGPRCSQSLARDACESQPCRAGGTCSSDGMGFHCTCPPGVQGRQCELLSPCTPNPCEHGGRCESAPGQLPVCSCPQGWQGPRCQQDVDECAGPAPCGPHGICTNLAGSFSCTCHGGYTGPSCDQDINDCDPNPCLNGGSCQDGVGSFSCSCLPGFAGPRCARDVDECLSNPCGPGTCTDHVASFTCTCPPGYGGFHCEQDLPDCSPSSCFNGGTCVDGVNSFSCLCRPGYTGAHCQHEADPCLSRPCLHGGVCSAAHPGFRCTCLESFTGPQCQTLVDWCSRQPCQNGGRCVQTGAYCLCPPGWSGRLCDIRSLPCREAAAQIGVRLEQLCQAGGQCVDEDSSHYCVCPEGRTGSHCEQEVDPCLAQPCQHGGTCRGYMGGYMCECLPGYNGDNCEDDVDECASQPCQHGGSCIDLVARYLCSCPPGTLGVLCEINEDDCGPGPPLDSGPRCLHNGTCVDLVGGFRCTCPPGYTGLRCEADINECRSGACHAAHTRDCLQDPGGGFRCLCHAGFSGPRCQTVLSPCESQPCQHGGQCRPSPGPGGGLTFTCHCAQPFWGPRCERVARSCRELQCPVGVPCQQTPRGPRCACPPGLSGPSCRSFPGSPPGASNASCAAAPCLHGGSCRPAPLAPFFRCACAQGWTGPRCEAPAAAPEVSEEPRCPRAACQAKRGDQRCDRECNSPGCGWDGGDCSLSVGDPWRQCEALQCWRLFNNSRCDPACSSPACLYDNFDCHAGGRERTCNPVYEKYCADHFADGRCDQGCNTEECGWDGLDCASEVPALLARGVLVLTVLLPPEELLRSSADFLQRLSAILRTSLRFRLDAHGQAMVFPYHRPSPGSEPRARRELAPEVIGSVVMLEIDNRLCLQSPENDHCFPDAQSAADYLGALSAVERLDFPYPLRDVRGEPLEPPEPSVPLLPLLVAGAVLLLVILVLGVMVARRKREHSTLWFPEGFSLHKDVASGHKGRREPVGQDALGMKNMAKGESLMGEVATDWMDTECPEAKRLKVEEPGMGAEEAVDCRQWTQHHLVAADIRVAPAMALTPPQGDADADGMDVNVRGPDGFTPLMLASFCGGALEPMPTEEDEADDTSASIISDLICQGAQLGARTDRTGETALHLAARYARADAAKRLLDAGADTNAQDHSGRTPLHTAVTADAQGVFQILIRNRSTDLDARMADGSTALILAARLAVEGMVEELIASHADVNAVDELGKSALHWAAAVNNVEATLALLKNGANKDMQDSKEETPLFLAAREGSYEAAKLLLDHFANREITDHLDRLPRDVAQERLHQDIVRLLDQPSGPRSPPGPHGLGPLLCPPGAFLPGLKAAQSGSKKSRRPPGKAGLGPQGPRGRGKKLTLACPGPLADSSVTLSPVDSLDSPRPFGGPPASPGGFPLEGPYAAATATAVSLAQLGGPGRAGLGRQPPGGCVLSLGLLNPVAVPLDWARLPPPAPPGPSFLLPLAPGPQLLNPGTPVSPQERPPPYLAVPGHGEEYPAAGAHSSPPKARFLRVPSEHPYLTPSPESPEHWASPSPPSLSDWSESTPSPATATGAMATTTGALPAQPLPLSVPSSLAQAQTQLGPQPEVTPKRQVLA

[10] = probe aEGFR binding to arrayed compounds – biochemical, biotinylated probe, 635/667 nm fluorescence, primary screen (AID 1097); conditions: small-molecule microarray, higher = more signal;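 note: probe is a biotinylated anti-EGFR antibody binding compounds printed on slides; score combines fluorescence near 667 nm and signal to noise of each spot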
[11] = system: Plasmodium falciparum Sir2 (PF13_0152, Sir2A); assay: Plasmodium falciparum Sir2A binding compounds – biochemical, small-molecule microarray, 635 nm fluorescence, primary screen (AID 1098); conditions: fluorescence 635 nm, higher = more signal;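 note: score merges spot fluorescence intensity with its signal-to-noise ratio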
[12] = probe aDKK1 binding to arrayed compounds – biochemical, biotinylated probe, 635/667 nm fluorescence, primary screen (AID 1099); conditions: small-molecule microarray, higher = more signal;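 note: score merges 667nm spot fluorescence with signal to noise across triplicate slides; reference of the scale not given here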
[13] = probe aCHRDL2 binding to arrayed compounds – biochemical, biotinylated probe, 635/667 nm fluorescence, primary screen (AID 1100); conditions: small-molecule microarray, higher = more signal
[14] = change in splice reporter luminescence, either direction, cell-based, HEK293, spliceosome inhibition project, primary screen (AID 1101); conditions: HEK293 splicing luciferase reporter, 24 h, higher = more signal, called active from +8 up or from −8 down;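 note: HEK293 cells carrying a splicing-competent luciferase reporter gene; test concentration not given here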
[15] = target: Fibroblast growth factor 10 (Homo sapiens) (UniProt O15520); assay: compounds binding fibroblast growth factor 10 – biochemical, small-molecule microarray, 635 nm fluorescence, primary screen (AID 1102); conditions: FGF10 binding, fluorescence 635 nm, higher = more signal
Chain of Fibroblast growth factor 10 (Homo sapiens) (O15520 whole entry, looked up): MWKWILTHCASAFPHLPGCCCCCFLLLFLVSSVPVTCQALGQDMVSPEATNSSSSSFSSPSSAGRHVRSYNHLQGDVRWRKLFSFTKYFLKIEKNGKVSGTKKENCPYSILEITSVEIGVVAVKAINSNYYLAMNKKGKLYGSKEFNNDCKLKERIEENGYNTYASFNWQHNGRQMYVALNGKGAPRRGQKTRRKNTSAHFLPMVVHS

[16] = system: glycogen synthase kinase-3 (GSK3A per assay name; protocol says GSK3B); assay: compounds binding glycogen synthase kinase-3 – biochemical, small-molecule microarray, 635 nm fluorescence, GSK3A, primary screen (AID 1103); conditions: fluorescence 635 nm, higher = more signal; note: the record names both GSK3A and GSK3B
[17] = target: Epidermal growth factor receptor (Homo sapiens) (UniProt P00533); assay: compounds binding epidermal growth factor receptor – biochemical, small-molecule microarray, 635 nm fluorescence, primary screen (AID 1104); conditions: EGFR binding, higher = more signal;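 note: score merges 667 nm emission intensity with spot signal to noise over triplicate slides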
Chain of Epidermal growth factor receptor (Homo sapiens) (P00533 whole entry, looked up): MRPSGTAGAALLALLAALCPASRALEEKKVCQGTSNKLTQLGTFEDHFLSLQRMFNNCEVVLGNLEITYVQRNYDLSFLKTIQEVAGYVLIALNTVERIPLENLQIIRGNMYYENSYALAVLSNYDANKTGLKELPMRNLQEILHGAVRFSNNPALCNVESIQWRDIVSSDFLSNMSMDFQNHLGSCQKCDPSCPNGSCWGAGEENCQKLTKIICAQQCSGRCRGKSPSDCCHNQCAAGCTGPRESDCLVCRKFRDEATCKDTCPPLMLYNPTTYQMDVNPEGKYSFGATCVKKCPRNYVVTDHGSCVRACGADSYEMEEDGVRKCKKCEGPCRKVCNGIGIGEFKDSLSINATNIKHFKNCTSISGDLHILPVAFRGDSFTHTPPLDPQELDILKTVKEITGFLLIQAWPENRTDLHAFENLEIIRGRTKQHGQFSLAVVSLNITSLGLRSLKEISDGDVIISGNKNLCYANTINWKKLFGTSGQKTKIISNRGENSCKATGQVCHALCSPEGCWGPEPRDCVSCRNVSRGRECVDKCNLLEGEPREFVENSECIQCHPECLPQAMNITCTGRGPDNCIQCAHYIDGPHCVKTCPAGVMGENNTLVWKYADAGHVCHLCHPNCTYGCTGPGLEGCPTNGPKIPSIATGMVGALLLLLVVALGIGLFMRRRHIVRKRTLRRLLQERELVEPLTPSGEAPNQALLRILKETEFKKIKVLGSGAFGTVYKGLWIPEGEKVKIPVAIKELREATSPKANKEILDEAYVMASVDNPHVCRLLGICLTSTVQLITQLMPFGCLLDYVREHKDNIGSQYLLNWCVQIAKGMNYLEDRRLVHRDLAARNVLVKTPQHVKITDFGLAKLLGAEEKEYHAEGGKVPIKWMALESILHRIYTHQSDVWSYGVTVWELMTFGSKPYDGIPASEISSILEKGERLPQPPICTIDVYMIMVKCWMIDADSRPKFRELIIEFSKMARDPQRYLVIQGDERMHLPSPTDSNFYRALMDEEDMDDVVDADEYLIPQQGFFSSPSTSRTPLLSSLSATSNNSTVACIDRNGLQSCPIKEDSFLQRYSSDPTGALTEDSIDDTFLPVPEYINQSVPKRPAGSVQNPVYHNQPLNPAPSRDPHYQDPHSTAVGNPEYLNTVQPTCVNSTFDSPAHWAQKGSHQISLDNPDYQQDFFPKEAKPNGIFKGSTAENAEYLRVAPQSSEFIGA

[18] = target: Follistatin-related protein 3 (Homo sapiens) (UniProt O95633); assay: compounds binding follistatin-related protein 3 – biochemical, small-molecule microarray, 635 nm fluorescence, primary screen (AID 1105); conditions: FSTL3 binding, higher = more signal;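 note: score merges emission near 667 nm and signal to noise per printed spot across three slides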
Chain of Follistatin-related protein 3 (Homo sapiens) (O95633 whole entry, looked up): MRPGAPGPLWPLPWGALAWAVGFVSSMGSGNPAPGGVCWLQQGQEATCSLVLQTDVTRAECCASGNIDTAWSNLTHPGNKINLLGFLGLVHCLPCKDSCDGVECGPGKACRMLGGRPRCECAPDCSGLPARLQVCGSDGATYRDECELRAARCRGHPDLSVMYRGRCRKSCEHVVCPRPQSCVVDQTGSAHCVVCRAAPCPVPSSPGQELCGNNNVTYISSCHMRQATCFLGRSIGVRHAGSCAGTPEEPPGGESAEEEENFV

[19] = target: Dickkopf-related protein 1 (Homo sapiens) (UniProt O94907); assay: small molecules binding DKK1 protein – biochemical, small-molecule microarray, 635 nm fluorescence scan, primary screen (AID 1106); conditions: higher = more signal;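 note: score merges emission near 667 nm with signal to noise over three replicate slides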
Chain of Dickkopf-related protein 1 (Homo sapiens) (O94907 whole entry, looked up): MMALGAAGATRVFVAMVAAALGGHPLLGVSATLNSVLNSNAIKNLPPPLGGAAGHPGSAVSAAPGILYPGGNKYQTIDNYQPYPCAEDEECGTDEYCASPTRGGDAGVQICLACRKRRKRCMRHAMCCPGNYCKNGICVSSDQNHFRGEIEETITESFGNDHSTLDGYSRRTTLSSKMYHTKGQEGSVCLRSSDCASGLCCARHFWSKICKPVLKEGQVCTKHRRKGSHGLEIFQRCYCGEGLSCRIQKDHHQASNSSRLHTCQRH

[20] = system: Inhibin beta A chain (activin A); assay: small molecules binding activin A – biochemical, small-molecule microarray, 635 nm fluorescence scan, primary screen (AID 1107); conditions: INHBA, higher = more signal;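 note: mouse activin A protein probed at 4.33 µg/mL on printed slides; score merges bound-protein fluorescence near 667 nm with spot signal-to-noise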

| SMILES | composite z-score [1] | z-score [2] | z-score [3] | z-score [4] | composite z-score [5] | z-score [6] | composite z-score [7] | composite z-score [8] | composite z-score [9] | composite z-score [10] | composite z-score [11] | composite z-score [12] | composite z-score [13] | z-score [14] | composite z-score [15] | composite z-score [16] | composite z-score [17] | composite z-score [18] | composite z-score [19] | composite z-score [20] |
| --- | --- | --- | --- | --- | --- | --- | --- | --- | --- | --- | --- | --- | --- | --- | --- | --- | --- | --- | --- | --- |
| C=CCOC(=O)[C@H]1[C@@H]2C(=O)O[C@@H](c3ccccc3)[C@@H](c3ccccc3)N2[C@@H](c2ccc(OCCOC(=O)[C@H]3C[C@H]4C(=O)N5CCC[C@H]5C(=O)N4[C@H]3c3cccc(OCCO)c3)cc2)[C@]12C(=O)Nc1ccc(I)cc12 | 1.53 | -0.104 (inactive) | -0.77 (inactive) | 0.289 (inactive) | 3.41 | -0.301 (inactive) | 1.35 | 1.49 | 1.12 | 0.938 | 2.03 | 2.12 | 1.36 | 1.1 (inactive) | 1.4 | 1.37 | 1.02 | 1.41 | 1.22 | 1.47 |
| COC(=O)[C@H](C)NC(=O)CCC1CC(OC(=O)NCCc2ccc(F)cc2)CC2(CCCC(COC(=O)NCC(c3ccccc3)c3ccccc3)O2)O1 (stereo not given in full) | 0.915 | 0.304 (inactive) | 0.917 (inactive) | 1.56 (inactive) | 1.88 | 0.115 (inactive) | -0.175 | 0.409 | 0.897 | -0.094 | 0.713 | -0.389 | -0.498 | -0.527 (inactive) | 0.377 | 0.756 | 0.384 | 0.691 | 0.457 | -0.0097 |
| COC(=O)CC=C[C@@H](C)[C@@H](C=NO[C@H](C)c1cn([C@@H]2COC[C@H]2O)nn1)OC | 1.35 | 0.212 (inactive) | 0.189 (inactive) | -0.266 (inactive) | 0.965 | 0.135 (inactive) | -0.156 | 0.359 | 0.484 | 0.0009 | 0.626 | -0.43 | -0.611 | 0.605 (inactive) | 0.739 | 0.617 | 0.856 | 1.06 | 0.492 | -0.335 |
| CO[C@@H]1COC(=O)CC=C[C@@H](C)[C@@H]2C=C[C@H](O)[C@@H](COC(=O)[C@H](C)NC(=O)CC=C[C@H]1C)O2 | 1.54 | -0.653 (inactive) | -0.465 (inactive) | -1.36 (inactive) | -0.75 | 0.0967 (inactive) | -0.212 | 1.42 | 0.868 | 0.0231 | 1.46 | -0.308 | -1.09 | -1.09 (inactive) | 0.441 | 0.674 | 1.04 | 1.03 | 1.28 | 0.578 |
| Cc1cc2c(c(=O)o1)[C@H](O)[C@H]1O[C@H]1C2=O | 0.527 | 0.228 (inactive) | -4.24 (inactive) | -0.643 (inactive) | -0.186 | -1.02 (inactive) | -0.0569 | 0.651 | 0.312 | -0.0007 | 0.412 | -0.178 | -0.245 | -0.331 (inactive) | 0.88 | 0.191 | 0.0205 | -0.139 | -0.0438 | 0.623 |
| CC1(C)OCC(C(O)C2=CCCCC2=O)CO1 (stereo not given) | 1.56 | 0.209 (inactive) | -0.0255 (inactive) | 0.856 (inactive) | 0.231 | -0.449 (inactive) | -0.0478 | 0.986 | 1.06 | 0.0688 | 1.04 | -0.137 | -0.704 | 0.733 (inactive) | 0.694 | 0.999 | 0.625 | 0.859 | 0.717 | 1.6 |
| COC(=O)[C@]1(CO)N=C(c2ccc(OCCCO)cc2)O[C@@H]1c1ccccc1N=[N+]=[N-] | 1.53 | -0.726 (inactive) | -0.683 (inactive) | -1.12 (inactive) | 3.19 | 0.269 (inactive) | -0.0639 | 1.82 | 0.298 | -0.162 | 0.428 | 0.341 | 0.194 | -0.121 (inactive) | 1.36 | 0.521 | 0.384 | 0.393 | 0.356 | 0.653 |
| CN(C)c1ccc(C(O)C2C=CC3C(=O)N(c4ccccc4)C(=O)C3N2Nc2ccccc2F)cc1 (stereo not given) | 1.09 | 0.0194 (inactive) | -13.6 (active) | 1.7 (inactive) | 2.21 | -0.457 (inactive) | -0.166 | -0.318 | 0.443 | 0.0904 | 1.58 | 0.407 | 0.792 | -0.947 (inactive) | -0.235 | 1.23 | -0.675 | 0.206 | -0.606 | 0.941 |
| C#C[C@@H](CC)O[Si](C#Cc1ccc(Oc2ccccc2)cc1)(C(C)C)C(C)C | 1.29 | 0.356 (inactive) | -0.951 (inactive) | 1 (inactive) | 0.964 | -0.44 (inactive) | -0.152 | 0.269 | 0.916 | -0.0028 | 0.301 | -0.137 | -0.225 | -1.17 (inactive) | 0.706 | 0.777 | 0.185 | 0.773 | 0.125 | 0.0324 |
| CC(=O)OC[C@H]1O[C@H](CC=NOC[C@@H](C)[C@H](OCc2ccccc2)C(C)C)C=C[C@@H]1OC(C)=O | 0.7 | -0.523 (inactive) | -0.0269 (inactive) | -1 (inactive) | -0.299 | -0.186 (inactive) | -0.0345 | 0.259 | -0.14 | -0.0873 | -0.15 | -0.262 | -0.478 | 0.955 (inactive) | -0.17 | 0.1 | 0.0284 | 0.523 | 0.169 | -0.0543 |
